# Measured values as given in PubChem BioAssay.
# Unmarked numbers belong to inactive results. Active and inactive are the calls of the source. Rule as the data show it, unless noted: active = inhibition above about 25%; inactive = the rest.
# How the values were obtained:
# [1] = biological target: Nuclear receptor coactivator 3 (Homo sapiens) (UniProt Q9Y6Q9); assay: SRC3 coactivator transcriptional activity inhibitors, confirmation, cell-based, luminescence, quadruplicate (AID 588792;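 active = mean inhibition over 43.08%, the solvent-only control mean plus 3 SD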;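 also: 0% = DMSO treated cells and 100% = gossypol at 36 µM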); settings: HEK293 GAL4-SRC3 luciferase reporter, at 3.6 µM, stronger effect = higher value
# [2] = test system: transactivating tegument protein VP16 (Human herpesvirus 1), Gal4-VP16 luciferase reporter; assay: VP16 transactivation inhibitors, counter-screen for SRC3 inhibitor project, cell-based, luminescence, high throughput (AID 588794; in the data active = inhibition above about 30%); settings: mammalian cells, VP16-driven luciferase reporter luminescence; at 3.6 µM; stronger effect = higher value
# [3] = biological target: Nuclear receptor coactivator 1 (Homo sapiens) (UniProt Q15788); assay: SRC1 coactivator transcriptional activity inhibitors, confirmation, cell-based, luminescence, quadruplicate (AID 588820;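 active = mean inhibition above 46.68%, the untreated control wells mean plus 3 SD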;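 also: 0% = DMSO wells and 100% = gossypol 36 µM treated wells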); settings: HEK293 GAL4-SRC1 luciferase reporter, at 3.6 µM, stronger effect = higher value
# [4] = VP16 transactivation inhibitors, counter-screen for SRC1 inhibitor project, cell-based, luminescence, high throughput (AID 588824); settings: cell-based VP16 transactivation luciferase luminescence; at 3.6 µM; stronger effect = higher value
# Chain of Nuclear receptor coactivator 1 (Homo sapiens) (Q15788 whole entry, looked up, the tested form may be a part): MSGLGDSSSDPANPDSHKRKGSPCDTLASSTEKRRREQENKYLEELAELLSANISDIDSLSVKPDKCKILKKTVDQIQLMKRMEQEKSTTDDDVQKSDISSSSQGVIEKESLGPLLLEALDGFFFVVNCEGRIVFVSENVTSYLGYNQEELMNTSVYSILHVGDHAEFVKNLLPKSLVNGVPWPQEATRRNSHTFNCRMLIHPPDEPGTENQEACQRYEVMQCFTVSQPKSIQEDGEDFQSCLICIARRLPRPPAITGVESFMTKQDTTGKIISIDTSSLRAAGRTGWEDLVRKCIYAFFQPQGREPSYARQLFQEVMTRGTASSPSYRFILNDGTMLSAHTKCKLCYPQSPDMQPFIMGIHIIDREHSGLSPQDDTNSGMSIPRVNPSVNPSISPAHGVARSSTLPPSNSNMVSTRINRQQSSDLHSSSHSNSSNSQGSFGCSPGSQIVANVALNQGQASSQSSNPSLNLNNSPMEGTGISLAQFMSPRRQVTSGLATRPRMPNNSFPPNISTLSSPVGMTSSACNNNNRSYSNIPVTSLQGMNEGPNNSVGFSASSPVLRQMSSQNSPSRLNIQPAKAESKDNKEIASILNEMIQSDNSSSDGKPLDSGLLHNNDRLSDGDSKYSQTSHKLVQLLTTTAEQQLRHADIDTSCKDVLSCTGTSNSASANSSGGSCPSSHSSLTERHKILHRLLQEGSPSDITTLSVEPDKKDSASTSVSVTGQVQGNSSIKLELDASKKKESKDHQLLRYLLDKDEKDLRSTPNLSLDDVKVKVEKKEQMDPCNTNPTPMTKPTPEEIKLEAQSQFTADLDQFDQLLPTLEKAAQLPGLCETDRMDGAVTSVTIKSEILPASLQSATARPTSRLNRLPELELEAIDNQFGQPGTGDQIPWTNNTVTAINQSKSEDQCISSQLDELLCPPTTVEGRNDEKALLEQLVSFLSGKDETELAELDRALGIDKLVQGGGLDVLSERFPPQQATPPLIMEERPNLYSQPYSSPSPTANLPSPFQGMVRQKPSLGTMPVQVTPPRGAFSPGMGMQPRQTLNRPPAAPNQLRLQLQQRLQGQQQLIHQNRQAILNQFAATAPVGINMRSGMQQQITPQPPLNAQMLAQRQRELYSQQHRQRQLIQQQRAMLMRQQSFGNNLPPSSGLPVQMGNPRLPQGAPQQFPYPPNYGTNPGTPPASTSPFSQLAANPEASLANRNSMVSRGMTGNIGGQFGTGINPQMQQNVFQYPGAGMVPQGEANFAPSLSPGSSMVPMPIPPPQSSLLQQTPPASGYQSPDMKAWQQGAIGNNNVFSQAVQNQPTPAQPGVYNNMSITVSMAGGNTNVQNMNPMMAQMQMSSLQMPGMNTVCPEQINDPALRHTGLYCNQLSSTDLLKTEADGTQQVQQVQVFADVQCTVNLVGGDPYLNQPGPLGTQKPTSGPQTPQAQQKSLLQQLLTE
# Chain of Nuclear receptor coactivator 3 (Homo sapiens) (Q9Y6Q9 whole entry, looked up, the tested form may be a part): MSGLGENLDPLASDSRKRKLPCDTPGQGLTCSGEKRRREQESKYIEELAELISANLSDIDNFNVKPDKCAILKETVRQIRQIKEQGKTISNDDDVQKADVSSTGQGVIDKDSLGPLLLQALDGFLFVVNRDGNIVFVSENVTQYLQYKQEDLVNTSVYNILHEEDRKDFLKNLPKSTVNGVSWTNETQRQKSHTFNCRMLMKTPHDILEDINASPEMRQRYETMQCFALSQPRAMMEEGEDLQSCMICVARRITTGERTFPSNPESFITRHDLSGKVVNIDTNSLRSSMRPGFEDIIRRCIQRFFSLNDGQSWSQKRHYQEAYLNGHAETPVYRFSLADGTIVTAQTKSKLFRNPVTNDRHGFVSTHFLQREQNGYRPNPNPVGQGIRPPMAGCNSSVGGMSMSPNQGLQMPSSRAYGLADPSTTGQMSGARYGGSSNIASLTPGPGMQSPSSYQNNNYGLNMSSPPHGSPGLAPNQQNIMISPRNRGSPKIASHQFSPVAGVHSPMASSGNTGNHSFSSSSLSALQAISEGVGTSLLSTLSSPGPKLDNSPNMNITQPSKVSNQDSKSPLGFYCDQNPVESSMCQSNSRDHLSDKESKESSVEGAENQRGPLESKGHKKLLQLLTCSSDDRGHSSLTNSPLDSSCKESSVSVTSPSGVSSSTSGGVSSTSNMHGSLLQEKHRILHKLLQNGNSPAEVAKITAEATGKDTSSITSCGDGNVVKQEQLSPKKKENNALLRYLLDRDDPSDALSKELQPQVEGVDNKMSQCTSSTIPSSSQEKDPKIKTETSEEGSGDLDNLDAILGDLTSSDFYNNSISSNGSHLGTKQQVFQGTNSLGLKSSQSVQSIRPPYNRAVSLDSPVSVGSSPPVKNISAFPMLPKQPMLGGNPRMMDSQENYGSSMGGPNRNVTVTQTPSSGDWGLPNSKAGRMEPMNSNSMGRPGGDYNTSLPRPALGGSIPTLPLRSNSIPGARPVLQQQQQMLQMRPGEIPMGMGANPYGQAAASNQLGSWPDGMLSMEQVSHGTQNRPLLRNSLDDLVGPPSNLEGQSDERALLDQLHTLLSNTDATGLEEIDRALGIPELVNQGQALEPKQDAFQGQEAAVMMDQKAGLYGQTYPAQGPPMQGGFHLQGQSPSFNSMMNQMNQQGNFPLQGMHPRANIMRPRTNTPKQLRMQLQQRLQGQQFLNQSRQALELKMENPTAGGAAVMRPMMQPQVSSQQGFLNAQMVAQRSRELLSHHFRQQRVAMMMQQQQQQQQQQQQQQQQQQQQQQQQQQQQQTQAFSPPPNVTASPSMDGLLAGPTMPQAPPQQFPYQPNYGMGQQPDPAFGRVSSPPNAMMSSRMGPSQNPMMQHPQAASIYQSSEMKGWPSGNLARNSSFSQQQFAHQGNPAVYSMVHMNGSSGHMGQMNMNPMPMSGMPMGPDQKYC
Structure (SMILES),inhibition [1],inhibition [2],inhibition [3],inhibition [4]
OCCNc1c2ccccc2nc2ccccc12,4.16%,40.4% (active),5.64%,42.2% (active)
Cc1cccc(CNc2ncnc3ccc(-c4ccoc4)cc23)c1,47% (active),40.7% (active),45.1%,46% (active)
Cc1cc(C)nc(/N=C(\N)Nc2ccc(-c3ccccc3)cc2)n1,9.37%,33.3% (active),21.7%,30.1% (active)
Cc1cc(C)nc(SCC(=O)Nc2ccnc3ccccc23)n1,12.2%,36.5% (active),-7.31%,31.7% (active)
O=C(NCc1cccs1)c1nc2c(nnn2Cc2ccccc2Cl)c(=O)[nH]1,84.2% (active),79.5% (active),58.5% (active),74.7% (active)
OCCN1CCN(C(=S)c2ccc(-c3ccccc3)cc2)CC1,35.6%,4.96%,36.8%,6.4%
O=[N+]([O-])c1ccc(Oc2ccc(F)cc2)c2ccncc12,46.8% (active),36% (active),47.6% (active),35.4% (active)
Cc1c(Cl)c([N+](=O)[O-])nn1Cc1ccc(C(=O)N/N=C\c2cc(Cl)ccc2O)o1,57.4% (active),48.7% (active),55.5% (active),52.9% (active)
CC(=O)NS(=O)(=O)c1ccc(NC(=O)/C=C/c2cn(-c3ccccc3)nc2-c2ccccc2)cc1,-12.7%,0.43%,1.36%,-3.92%
COc1cccc2nc3c(C(=O)NCCN(C)C)cccc3cc12,35.9%,39.9% (active),46.5%,32.7% (active)
O=C(N/N=C/c1cc(Br)ccc1O)c1ccncc1,23.8%,34.2% (active),26.4%,39.9% (active)
Cn1c(C(=O)O)c(CC(=O)Nc2ccc3c(c2)OCCO3)c2ccccc21,19.4%,3.77%,-17.2%,-7.4%
Cc1nn(Cc2ccc(Cl)cc2)c(C)c1NC(=O)c1cc(-c2ccc3c(c2)OCO3)on1,15.2%,50.3% (active),29.5%,54.1% (active)
C[n+]1c2n(c3ccccc31)N=C(c1ccc(Br)cc1)CS2,15.5%,24.7%,-14.8%,30.4% (active)
CN(C)/C=C/C(=O)c1ccc2noc(-c3ccccc3)c2c1,55.5% (active),28.1%,41.3%,33.7% (active)
CCCOc1ccc(/C=N/Nc2ccccc2[N+](=O)[O-])c(O)c1,27.7%,5%,-59.5%,-39.9%
c1ccc(CNc2c3ccccc3nc3ccccc23)cc1,11.8%,43.6% (active),0.54%,54.9% (active)
O=C(CCl)N1N=C(c2cccs2)CC1c1ccco1 (configuration not stated),27.7%,6.29%,18.4%,17.4%
CCN(CC)S(=O)(=O)c1ccc(/C=C/C(=O)Nc2ccc(Br)cc2F)cc1,21.2%,40.3% (active),16%,41.9% (active)
COc1cccc(/C=N/NC(=O)C(=O)Nc2ccccc2OC(F)(F)C(F)F)c1O,36.3%,38% (active),33.3%,23.4%
CC(C)(C)c1cc(C(=O)N/N=C/c2ccc(O)cc2)n(-c2ccccc2)n1,34.9%,14%,20.3%,13.7%
CN(Cc1ccccc1)c1ncnc(N)c1[N+](=O)[O-],41.4%,34.3% (active),38.4%,30% (active)
CC(=O)Nc1ccc(S(=O)(=O)c2ccnc3cc(Cl)ccc23)cc1,52.9% (active),44.1% (active),47% (active),39.2% (active)
Cc1ccc(S(=O)(=O)NC(CC(C)C)C(=O)NCC(c2ccco2)N2CCCCC2)cc1 (configuration not stated),27%,2.93%,32.8%,-1.82%
COc1cccc(-c2nnc3sc(C4CCCCC4)nn23)c1,64.5% (active),29.1%,57.4% (active),26.4% (active)
CN(c1ncnc(N)c1[N+](=O)[O-])C1CCS(=O)(=O)C1 (configuration not stated),55.2% (active),35.7% (active),52.7% (active),34.1% (active)
CN1CCN(c2ncnc3scc(-c4ccccc4Cl)c23)CC1,59.6% (active),41.5% (active),55.4% (active),44.3% (active)

Structure (SMILES),inhibition [1],inhibition [2],inhibition [3],inhibition [4]
Cc1ccccc1-c1cc(C(=O)Nc2sc(C(=O)OC(C)C)c(C)c2C#N)c2ccccc2n1,31.8%,50.9% (active),37.2%,40.9% (active)
COC(=O)c1c(C)oc2ccc(N(C(=O)c3ccncc3)S(=O)(=O)c3ccc(C)cc3C)cc12,1.85%,36.2% (active),-7%,27.3% (active)
CC1CCN(Cc2c(C(=O)N/N=C/c3cc(Br)ccc3O)nnn2-c2nonc2N)CC1,75.4% (active),83.5% (active),84.8% (active),81.9% (active)
CC(C)c1ccc(-c2csc(NC(=O)c3cccs3)c2C(=O)O)cc1,8.33%,18.6%,-2.31%,33.9% (active)
Nc1ncnc(NCc2ccc(F)cc2)c1[N+](=O)[O-],62.7% (active),29.8% (active),52.7% (active),29.9% (active)
Cc1c(-c2ccccc2)oc2c(C(=O)N3CCN(c4ccc([N+](=O)[O-])cc4)CC3)cccc2c1=O,54.4% (active),32.5% (active),45.9%,27.3% (active)
CCSCCc1nnc(NC(=O)Nc2cccc(C(F)(F)F)c2)s1,47.7% (active),43.8% (active),45.9%,28.4% (active)
c1nc(NCc2ccc3c(c2)OCO3)c2cc(-c3ccoc3)ccc2n1,70.4% (active),51.5% (active),54.8% (active),45.4% (active)
CC(C)(C)n1ncc2c(=O)n(CC(=O)OCc3ccccc3)cnc21,31.6%,17%,-21.8%,-23.3%
Clc1ccc(-c2csc3ncnc(NCCN4CCOCC4)c23)cc1,32.2%,25.3%,46.6%,31.8% (active)
COc1ccc(Nc2ncnc3ccc(Br)cc23)cc1OC,61.3% (active),40.6% (active),50.7% (active),42.2% (active)
CCN(CC)c1ncnc2ccc(Br)cc12,48.3% (active),31.9% (active),45.9%,36% (active)
O=C(Nc1nc(-c2ccccc2)cs1)c1ccc2c(=O)n3c(nc2c1)CCCCC3,9.45%,31.6% (active),-12%,30.9% (active)
O=C(NC(=S)Nc1ccc(N2CCN(C(=O)c3ccccc3)CC2)cc1)c1cccs1,25.8%,23.8%,16%,14.3%
O=C(COc1ccccc1O)NNc1ccccc1,11.6%,24%,-12.2%,29.2% (active)
COc1ccc2[nH]c3c(c2c1)CCNC3=O,53.2% (active),42.7% (active),62.3% (active),33.7% (active)
Nc1nc(/C=C/c2cccnc2)nc(-c2ccccc2O)n1,-12.6%,0.59%,-16.8%,14.2%
O=C1C(F)=CC(COC(c2ccccc2)(c2ccccc2)c2ccccc2)OC1n1cc(F)c(=O)[nH]c1=O (configuration not stated),66% (active),60.3% (active),-11.1%,62.1% (active)
Cc1ccc(C2CC(C(F)(F)F)n3nc(C(=O)NCc4c(C)nn(C)c4C)c(Cl)c3N2)cc1 (configuration not stated),7.71%,15.1%,-7%,10.9%
CN([C@@H](Cc1ccc(OS(=O)(=O)c2cccc3cnccc23)cc1)C(=O)N1CCN(c2ccccc2)CC1)S(=O)(=O)c1cccc2cnccc12,-2.66%,30.3% (active),-4.42%,31.2% (active)
COc1ccc(CN(C)C(=O)c2ccc(OCC(=O)Nc3cccc(C(F)(F)F)c3)c(OC)c2)cc1,4.69%,24.7%,2.4%,20.5%
O=C(NCc1ccccc1)c1csc(-c2cccnc2)n1,54.8% (active),30.8% (active),42.7%,37% (active)
COc1ccccc1N(C(=O)CCl)c1cn(C(C)=O)c2ccccc12,52.2% (active),27%,27.2%,18.7%
CC(C)CC(=O)/C(=C\c1ccc(Cl)cc1Cl)n1cncn1,60.2% (active),48.8% (active),14.1%,55.6% (active)
COc1ccc(OC)c(/C=C/c2ccnc3ccccc23)c1,19.1%,54.2% (active),34.5%,53.7% (active)
C[n+]1c2n(c3ccccc31)N=C(c1ccccc1)CS2,4.94%,37.2% (active),-2.14%,35.1% (active)
